This note sets out measurements from PubChem BioAssay.

SMILES strings stand for the structures. A number with no mark means an inactive call. For some of these results: Potency and affinity values are given separately. Activity calls are given as the source filed them. Unless noted, how the calls were made is not given here.

In general, inhibition refers to the relative decrease from the control value, in per cent.

Test [1] is described as follows: antimalarial activity against Dd2 strain (AID 2302;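 active means growth inhibition above 50% at the single 2 µM test dose, taken to imply half-maximal potency below 2 µM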;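 further: 0% = DMSO untreated growth and 100% = chloroquine plus artemisinin killed control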). The conditions noted are these: P. falciparum Dd2 in RBCs, LDH growth readout, 72 h; at 2 µM; stronger effect = higher value.
Test [2] can be described thus: human hepatoma cell viability loss – ATP luminescence, cytotoxicity control for P. falciparum antimalarial project, primary screen (AID 2303;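 active means inhibition above 50%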;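 further: 0% = DMSO wells and 100% = digitonin-killed cells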). Particulars: HepG2 viability, 24-48 h, at 10 µM, stronger effect = higher value.
The target of test [3] is L-lactate dehydrogenase (Plasmodium falciparum (isolate CDC / Honduras)) (UniProt Q27743). In words: PfLDH activity inhibition – cell lysate, 3D7 strain, counter-screen for P. falciparum growth inhibition project (AID 2304).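 Further: 0% = vehicle and 100% = reference inhibitor.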 Particulars: P. falciparum 3D7 crude extract, LDH APAD/NBT absorbance; at 2 µM; stronger effect = higher value.
Chain of L-lactate dehydrogenase (Plasmodium falciparum (isolate CDC / Honduras)) (Q27743 whole entry, looked up): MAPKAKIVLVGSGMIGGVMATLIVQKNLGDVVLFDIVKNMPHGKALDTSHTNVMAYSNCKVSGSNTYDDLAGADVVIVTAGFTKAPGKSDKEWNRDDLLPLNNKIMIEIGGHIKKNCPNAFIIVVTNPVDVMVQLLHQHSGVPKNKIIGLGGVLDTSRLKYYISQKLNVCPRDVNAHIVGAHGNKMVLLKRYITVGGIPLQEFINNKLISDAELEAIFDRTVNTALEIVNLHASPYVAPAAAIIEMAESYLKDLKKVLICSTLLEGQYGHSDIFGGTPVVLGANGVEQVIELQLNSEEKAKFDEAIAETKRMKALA
Test [4] in a line: inhibition of 3D7 malaria parasite growth – strain 3D7 (AID 2306).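 Further: 0% = DMSO wells and 100% = chloroquine plus artemisinin control wells.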 The conditions noted are these: P. falciparum 3D7 erythrocytic growth, LDH absorbance, 72 h; at 2 µM; stronger effect = higher value.
In test [5] the target is Calcium-dependent protein kinase 1 (Plasmodium falciparum (isolate 3D7)) (UniProt P62344). The test is described as follows: PfCDPK1 kinase inhibitors, biochemical, TCAMS library (AID 1159585; cut-off not given, nearly all actives have IC50 up to about 0.98 µM;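 further: inhibitors leave more ATP so luminescence rises with inhibition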). The conditions noted are these: recombinant PfCDPK1, Kinase-Glo ATP depletion luminescence.
Chain of Calcium-dependent protein kinase 1 (Plasmodium falciparum (isolate 3D7)) (P62344 whole entry, looked up): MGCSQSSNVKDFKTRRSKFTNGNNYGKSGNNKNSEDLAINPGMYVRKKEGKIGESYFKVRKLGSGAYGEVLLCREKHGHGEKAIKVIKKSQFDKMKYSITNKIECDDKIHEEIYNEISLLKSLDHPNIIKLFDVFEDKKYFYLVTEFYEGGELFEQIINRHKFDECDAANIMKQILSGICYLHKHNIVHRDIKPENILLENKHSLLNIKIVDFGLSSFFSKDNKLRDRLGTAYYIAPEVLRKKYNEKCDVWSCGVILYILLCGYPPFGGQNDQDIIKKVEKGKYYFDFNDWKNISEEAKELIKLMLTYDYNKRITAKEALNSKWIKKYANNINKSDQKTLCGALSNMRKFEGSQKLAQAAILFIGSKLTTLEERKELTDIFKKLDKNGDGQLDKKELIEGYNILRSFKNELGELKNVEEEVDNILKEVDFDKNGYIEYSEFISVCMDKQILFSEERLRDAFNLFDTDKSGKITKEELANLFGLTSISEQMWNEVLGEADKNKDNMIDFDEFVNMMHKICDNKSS
In test [6] the target is Plasmodium falciparum protein kinase 6 (PK6, PF3D7_1337100) (UniProt Q8IDW1). The test is described as follows: PfPK6 kinase inhibitors, biochemical, TCAMS library (AID 1159586). The conditions noted are these: recombinant PfPK6, Kinase-Glo ATP depletion luminescence. (Kinase-Glo reads ATP consumption through a luciferase reaction.)
Chain of Plasmodium falciparum protein kinase 6 (PK6, PF3D7_1337100) (Q8IDW1 1-305): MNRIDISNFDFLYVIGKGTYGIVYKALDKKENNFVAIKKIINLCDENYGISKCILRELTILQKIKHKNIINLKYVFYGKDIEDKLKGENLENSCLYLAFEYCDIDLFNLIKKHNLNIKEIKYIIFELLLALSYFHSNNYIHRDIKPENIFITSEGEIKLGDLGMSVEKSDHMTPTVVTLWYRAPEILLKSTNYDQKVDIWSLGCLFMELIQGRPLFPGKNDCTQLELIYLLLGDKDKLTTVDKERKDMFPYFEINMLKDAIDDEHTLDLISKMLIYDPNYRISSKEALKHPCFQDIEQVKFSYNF
For test [7], the target named is Protein kinase 7 (PK7), Plasmodium falciparum 3D7 (PF3D7_0213400) (UniProt Q7YTF7). The test is described as follows: inhibition of Plasmodium PK7 catalytic activity – biochemical, TCAMS antimalarial set, Kinase-Glo luminescence (AID 1159587). Particulars: recombinant PfPK7, Kinase-Glo ATP depletion luminescence.
Chain of Protein kinase 7 (PK7), Plasmodium falciparum 3D7 (PF3D7_0213400) (Q7YTF7 1-343): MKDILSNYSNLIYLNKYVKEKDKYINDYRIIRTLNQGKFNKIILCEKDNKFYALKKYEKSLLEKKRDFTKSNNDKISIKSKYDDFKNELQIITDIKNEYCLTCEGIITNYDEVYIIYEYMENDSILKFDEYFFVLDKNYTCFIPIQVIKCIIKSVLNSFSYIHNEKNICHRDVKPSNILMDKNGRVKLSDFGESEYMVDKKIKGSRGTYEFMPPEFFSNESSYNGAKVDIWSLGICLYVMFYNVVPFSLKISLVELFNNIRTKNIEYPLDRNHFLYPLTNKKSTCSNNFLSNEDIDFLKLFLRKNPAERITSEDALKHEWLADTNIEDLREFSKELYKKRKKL
The target of test [8] is Calcium-dependent protein kinase 4 (Plasmodium falciparum (isolate 3D7)) (UniProt Q8IBS5). In words: PfCDPK4 kinase inhibitors, biochemical, TCAMS library (AID 1159588; cut-off not given, nearly all actives have IC50 up to about 0.91 µM). Particulars: recombinant PfCDPK4, Kinase-Glo ATP depletion luminescence.
Chain of Calcium-dependent protein kinase 4 (Plasmodium falciparum (isolate 3D7)) (Q8IBS5 whole entry, looked up): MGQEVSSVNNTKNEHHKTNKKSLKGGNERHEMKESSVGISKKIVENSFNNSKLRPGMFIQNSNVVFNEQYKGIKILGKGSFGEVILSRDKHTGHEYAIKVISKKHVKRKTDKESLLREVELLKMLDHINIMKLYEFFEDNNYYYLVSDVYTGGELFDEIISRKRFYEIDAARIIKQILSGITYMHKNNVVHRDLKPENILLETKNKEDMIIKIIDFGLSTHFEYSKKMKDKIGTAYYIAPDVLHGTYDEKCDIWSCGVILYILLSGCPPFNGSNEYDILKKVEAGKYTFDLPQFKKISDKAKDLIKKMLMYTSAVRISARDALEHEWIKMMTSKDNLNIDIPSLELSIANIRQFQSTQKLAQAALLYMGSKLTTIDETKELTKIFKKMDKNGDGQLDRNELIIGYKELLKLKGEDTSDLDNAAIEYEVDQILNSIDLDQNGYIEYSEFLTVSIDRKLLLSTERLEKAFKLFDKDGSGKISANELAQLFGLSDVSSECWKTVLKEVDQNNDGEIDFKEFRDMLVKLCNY

As for `O=C(Nc1ccc(C(F)(F)F)cc1)c1ccc(S(=O)(=O)NC2CCCN(CC3CCCCC3)C2)cc1` (stereo not given), the growth inhibition in test [1] is -1%; in test [4] it was 99% (active). The inhibition in test [2] is 45%; in test [3], -5%. The result in test [5], in test [6], in test [7] and in test [8] was inactive.
With `O=C(Nc1ccc(-c2nc3ccccc3[nH]2)cc1)c1cccc(S(=O)(=O)N2CCOCC2)c1`, the growth inhibition in test [1] was 43%; in test [4], 89% (active). Moreover, the results for the inhibition in test [2] and in test [3] were 6% and -5%, respectively. The result in test [5], in test [6], in test [7] and in test [8] was inactive.
For the compound `CN1CCN(c2ccnc3ccc(NC(=O)Nc4cccc5c(C#N)cccc45)cc23)CC1`, the values for the growth inhibition in test [1] and in test [4] were 40% and 91% (active), respectively. The inhibition in test [2] was -6%; in test [3] it was 8%. Moreover, the outcome in test [5], in test [6], in test [7] and in test [8] was inactive.
Consider `Cc1ccnc(-n2c(C)cc(C=C3SC(=Nc4ccccc4)N(Cc4ccco4)C3=O)c2C)c1`, for which the figures for the growth inhibition in test [1] and in test [4] were 98% (active) and 99% (active), respectively. Also, the results for the inhibition in test [2] and in test [3] were -5% and -1%, respectively. In addition, the result in test [5], in test [6], in test [7] and in test [8] was inactive.
On to `CCC(CC)N1CCN(CC(=O)Nc2ccc([N+](=O)[O-])cc2C(=O)Nc2cccc(OC)c2)CC1`, for which the growth inhibition in test [1] is 35%; in test [4] it was 100% (active). Further, the inhibition is 35% in test [2] and 0% in test [3]. In addition, the result in test [5], in test [6], in test [7] and in test [8] was inactive.
Take `O=C(CSc1nc2ccccc2c(=O)n1C1CC1)Nc1cc(C(F)(F)F)ccc1Cl`: the growth inhibition in test [1] was 96% (active); in test [4], 97% (active). Besides, the inhibition in test [2] is 5%; in test [3] it was 2%. The result in test [5], in test [6], in test [7] and in test [8] was inactive.
In the case of `O=C(/C=C/c1ccsc1)N1CCC(CCN2CCC(c3c[nH]c4ccccc34)CC2)CC1`, the growth inhibition was 24% in test [1] and 88% (active) in test [4]. Also, the inhibition in test [2] was 37%; in test [3], 4%. For the same compound, the outcome in test [5], in test [6], in test [7] and in test [8] was inactive.
Take `O=C(Nc1ccc(Br)cc1)N(CCN1CCOCC1)CC(O)COc1ccc(Cl)c(F)c1` (stereo not given): the growth inhibition in test [1] is 30%; in test [4], 98% (active). In addition, the inhibition in test [2] is 3%; in test [3], -4%. Also, the outcome in test [5], in test [6], in test [7] and in test [8] was inactive.
For the compound `O=C(NC1CCCCN(Cc2ccccc2O)C1)c1cc(F)cc(F)c1` (stereo not given), the growth inhibition in test [1] was 52% (active); in test [4], 89% (active). The values for the inhibition in test [2] and in test [3] were 7% and 0%, respectively. For the same compound, the outcome in test [5], in test [6], in test [7] and in test [8] was inactive.
Turning to `O=C(NCc1cccc(F)c1)Nc1cccc(-c2cccc(-c3nc4ccccc4[nH]3)c2)c1`, the growth inhibition in test [1] is 27%; in test [4] it was 96% (active). Moreover, the values for the inhibition in test [2] and in test [3] were 28% and -1%, respectively. The result in test [5], in test [6], in test [7] and in test [8] was inactive.
For the compound `O=C(N[C@H]1CCN(Cc2ccc(OCCCN3CCCCC3)cc2)C1)c1ccc(Cl)c(Cl)c1`, the growth inhibition is 36% in test [1] and 102% (active) in test [4]. Moreover, the figures for the inhibition in test [2] and in test [3] were 27% and 0%, respectively. Also, the outcome in test [5], in test [6], in test [7] and in test [8] was inactive.
In the case of `Cc1cc(NC(=O)[C@H](CC2CCCCC2)Nc2ccc(C#N)c3ccccc23)ccc1F`, the figures for the growth inhibition in test [1] and in test [4] were 99% (active) and 102% (active), respectively. Further, the inhibition was 21% in test [2] and -6% in test [3]. Moreover, the result in test [5], in test [6], in test [7] and in test [8] was inactive.
As for `O=c1[nH]c(NCCCCCN2CCC(c3c[nH]c4ccccc34)CC2)ncc1Cc1ccc(Cl)c(Cl)c1`, the values for the growth inhibition in test [1] and in test [4] were 8% and 94% (active), respectively. The inhibition in test [2] was 21%; in test [3], -4%. The result in test [5], in test [6], in test [7] and in test [8] was inactive.
Regarding `CC1(C)N=C(N)N=C(N)N1OCCSCCON1C(N)=NC(N)=NC1(C)C`, the values for the growth inhibition in test [1] and in test [4] were 81% (active) and 95% (active), respectively. Besides, the results for the inhibition in test [2] and in test [3] were 34% and -4%, respectively. The outcome in test [5], in test [6], in test [7] and in test [8] was inactive.
On to `OCCN1CCN(c2ccc(Nc3ccnc4cc5ccccc5cc34)cc2)CC1`, for which the growth inhibition in test [1] and in test [4] was 100% (active) in each case. Besides, the inhibition was 98% (active) in test [2] and -1% in test [3]. The outcome in test [5], in test [6], in test [7] and in test [8] was inactive.
For the compound `COc1ccc2nccc([C@@H](O)CN3CCC(NC(=O)C(c4cc5ccccc5o4)N4CCC(Cc5ccccc5)CC4)CC3)c2c1` (stereo not given in full), the growth inhibition was 82% (active) in test [1] and 100% (active) in test [4]. Further, the inhibition is 11% in test [2] and 0% in test [3]. For the same compound, the result in test [5], in test [6], in test [7] and in test [8] was inactive.
In the case of `CC(C)NCc1ccc(-c2cccc(NC(=O)c3ccc(C#N)cc3)c2)cc1`, the growth inhibition in test [1] is 19%; in test [4], 100% (active). Also, the inhibition was 8% in test [2] and 4% in test [3]. The outcome in test [5], in test [6], in test [7] and in test [8] was inactive.
Turning to `N#Cc1ccc(NC(=NCc2cccnc2)Nc2ccc(-c3ccccc3)cc2)c(O)c1`, the growth inhibition is 46% in test [1] and 101% (active) in test [4]. The inhibition is 2% in test [2] and -3% in test [3]. Moreover, the outcome in test [5], in test [6], in test [7] and in test [8] was inactive.
For the compound `CC(=O)c1ccc(N2CCN(C(=O)Nc3ccc(Cl)cc3)CC2)cc1`, the values for the growth inhibition in test [1] and in test [4] were 0% and 97% (active), respectively. In addition, the inhibition in test [2] was 4%; in test [3] it was 0%. The result in test [5], in test [6], in test [7] and in test [8] was inactive.
Consider `Cc1cc(N[C@@H](CC(C)C)C(=O)Nc2ccccc2)nc(Nc2ccccc2)n1`, for which the growth inhibition was 93% (active) in test [1] and 99% (active) in test [4]. For the same compound, the inhibition is -2% in test [2] and -1% in test [3]. For the same compound, the outcome in test [5], in test [6], in test [7] and in test [8] was inactive.
